M1 antag: human M1 muscarinic receptor antagonists, primary screen, CHO-K1 cells, Fluo-8 calcium fluorescence, 1536-well | CHO-K1 hM1, ACh EC80 antagonist | inhibition, % at 3 µM | actives 1.3% (n = 360,000) | AID 588852, 2011;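 active = percent inhibition above its own plate's cutoff, namely the mean of that plate's compound wells plus 3 SD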;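 also: peak over basal fluorescence ratio during 140 s after agonist addition; 0% = ACh EC80 plus DMSO and 100% = DMSO alone without agonist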
Target sequence (P11229 whole entry, looked up): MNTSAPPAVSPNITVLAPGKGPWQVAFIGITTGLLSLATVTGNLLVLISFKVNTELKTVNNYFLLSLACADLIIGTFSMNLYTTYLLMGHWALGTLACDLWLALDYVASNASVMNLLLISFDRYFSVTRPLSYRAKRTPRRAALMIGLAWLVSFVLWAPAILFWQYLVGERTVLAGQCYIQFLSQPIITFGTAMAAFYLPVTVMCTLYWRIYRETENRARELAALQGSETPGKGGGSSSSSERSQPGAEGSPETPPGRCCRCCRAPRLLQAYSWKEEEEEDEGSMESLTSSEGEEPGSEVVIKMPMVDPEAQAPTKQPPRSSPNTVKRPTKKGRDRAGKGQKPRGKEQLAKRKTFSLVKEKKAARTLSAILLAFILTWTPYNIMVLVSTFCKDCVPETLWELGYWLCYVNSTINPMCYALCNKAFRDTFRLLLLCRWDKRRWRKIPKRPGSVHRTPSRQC
CHO-K1 Ca antag: nonselective inhibitor or artifact in parental CHO-K1 cells; inhibition, % at 3 µM; ATP-induced calcium, Fluo-8 fluorescence; actives 0.6% (n = 360,000); AID 602250;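 active = inhibition above a per-plate cutoff, the plate's mean sample inhibition plus 3 SD, cut at about 24% in these data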;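 also: 0% = DMSO plus EC80 ATP and 100% = DMSO alone without ATP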
CHO-K1 Ca ag: counter-screen for M1 agonists: effect in parental CHO-K1 cells; AID 602248, 2012; actives 0.48% (n = 360,000); Fluo-8 calcium fluorescence; scaled to maximal ATP response, vehicle zero; activation, % at 3 µM; in the data active = activation above about 15%;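 also: untransfected CHO-K1 host cells lacking M1 receptor as counterscreen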
CHRM1 agonist: human M1 muscarinic receptor agonists, primary screen, Fluo-8 calcium fluorescence, CHO-K1 cells, HTS | Muscarinic acetylcholine receptor M1 (Homo sapiens), P11229 | AID 588814, 2011 | actives 0.33% (n = 360,000) | activation, % at 3 µM | CHO-K1 hM1, agonist mode; 0% DMSO, 100% acetylcholine EC100;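 active = activation above the run's mean compound activation plus 3 SD, cut at about 16% in these data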;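 also: peak over basal fluorescence ratio within a 140 s kinetic read after compound addition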
CHO-K1 Ca PAM: nonselective calcium activators in parental CHO-K1 cells, primary screen, counter-screen for M1 PAM project, cell-based, Fluo-8 calcium fluorescence, full deck, 1536-well. ATP EC20; 0% at ATP EC20, 100% at ATP max. activation, % at 3 µM. actives 0.02% (n = 360,000);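 active = activation above the run cutoff, the mean activation of all test compounds plus 3 SD, cut at about 40% in these data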;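 also: peak over basal fluorescence ratio in a 140 s read after ATP addition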
M1 PAM: human M1 muscarinic receptor positive allosteric modulators, primary screen, CHO-K1 cells, Fluo-8 calcium fluorescence, 1536-well. Muscarinic acetylcholine receptor M1 (Homo sapiens), P11229. CHO-K1 hM1, ACh EC20; 0% = ACh EC20, 100% = maximal ACh. activation, % at 3 µM. actives 0.088% (n = 360,000). AID 588819, 2011; in the data active = activation above about 19%, passing the limit was not always enough
The depositor's hits bear a star; . = not tested or not shown; ! = not active in a repeat. Only some compounds are listed: those with a hit (about 2.3% of all), similar ones and a draw of the others.

SMILES | M1 antag | CHO-K1 Ca antag | CHO-K1 Ca ag | CHRM1 agonist | CHO-K1 Ca PAM | M1 PAM
Cc1cc(C)c(NC(=O)CN2CCN3CCCC3C2)c(C)c1 (stereo unspecified) | -20 | -13 | 0 | 5 | -6 | 29*!
O=C1C(=Cc2cccn2-c2ccccc2)C(=O)c2ccccc21 | -4 | -6 | 15* | -6 | 17 | 7
CCCCNc1c(-c2ccc(OC)c(SC3CCCCC3)c2)nc2ccc(C)cn12 | 49* | 33* | 8 | 1 | -18 | -16
CCCCn1c(-c2csc3c2CCC(C)C3)n[nH]c1=S (stereo unspecified) | 47* | -16 | 1 | -8 | 22 | -21
Cc1cc(C)nc(N2CCCC(C(=O)NCc3ccc4c(c3)OCO4)C2)n1 (stereo unspecified) | -7 | -17 | 0 | -4 | 9 | 4
O=C(NCC(=O)N1CCN(C/C=C/c2ccccc2)CC1)c1ccc(Br)cc1 | 33* | -20 | 2 | 18* | 7 | -15
O=C1[C@H]2[C@@H](c3ccc(F)cc3)N3C(=O)N(c4cccc(Br)c4)C(=O)[C@@]3(Cc3ccc(Cl)cc3)[C@H]2C(=O)N1C1CCCCC1 | -17 | -2 | 0 | 4 | 2 | 27*
C[C@@H]1CN([C@@H](C)CO)C(=O)CCCn2cc(nn2)CO[C@H]1CN(C)S(=O)(=O)c1ccc(Cl)cc1 | -16 | -4 | 1 | -9 | 21 | 9
CNC(=O)COc1ccc(Nc2nnc(-c3ccc(C)c(S(N)(=O)=O)c3)c3ccccc23)cc1 | 14 | -4 | 0 | 45* | -2 | -20
Cc1ccsc1C(=O)N1CCC1(C)C(=O)NCCC#N (stereo unspecified) | -30 | -3 | 1 | -2 | 4 | 14
CCOC(=O)N1CCC(NCCNC(=O)c2ccco2)CC1 | 21 | -3 | 0 | -2 | -6 | -7
O=C(O)c1ccc(CNC(=O)C2CCN(S(=O)(=O)c3cccs3)CC2)cc1 | -20 | -9 | 0 | -1 | 4 | 6
Cc1ccc(C(=O)Nc2cccc(C(F)(F)F)c2)cc1NC(=O)c1csc(-c2ccncc2)n1 | 5 | 4 | 0 | -2 | -10 | -6
CC1CCCCC12NC(=O)N(CC(=O)OCC(=O)Nc1ccc(F)cc1[N+](=O)[O-])C2=O (stereo unspecified) | 29* | 6 | 5 | 3 | -2 | -17
O=C1CCCN1CCCNc1nc(NCc2cccs2)nc2ccsc12 | 68* | 22 | 56* | 69* | -12 | -33
CC(=O)c1cccc(N/C=C\c2nnnn2-c2ccc(F)cc2)c1 | 7 | 6 | 15* | -3 | 17 | -5
c1ccc(-c2nc3ccccc3[nH]2)nc1 | 3 | -5 | 0 | -2 | 8 | -6
CCN1CCN(Cc2nc3cc(NC(=O)COc4ccc([N+](=O)[O-])cc4)ccc3n2C)CC1 | 61* | -20 | 0 | -6 | 3 | -16
Nc1nc(Nc2ccccc2)sc1C(=O)c1ccccc1 | -19 | -11 | 14 | 16* | 18 | 24
CCc1nnc(NC(=O)CCC(=O)N2CCCC2)s1 | -3 | -2 | 0 | -3 | 16 | 2
O=S(=O)(c1cc(F)ccc1F)N1CCN(c2ccccn2)CC1 | -4 | 6 | 1 | -7 | 12 | 1
Cc1nc2ccc(Cl)cc2c(-c2ccccc2Cl)c1CC(=O)O | -4 | 11 | 1 | -2 | -4 | 6
COC(=O)CCC(NS(=O)(=O)OCC(Cl)(Cl)Cl)c1ccccc1 (stereo unspecified) | 2 | -7 | 0 | -5 | 2 | -2
O=C(c1[nH]c(C(F)(F)F)nc1-c1ccccc1)N1CCc2ccccc2C1 | -14 | -5 | 0 | -2 | 5 | -3
Cc1ccc(C)c(NC(=O)CN2C(=O)C3CC=CCC3C2=O)c1 (stereo unspecified) | -6 | 4 | 1 | -9 | 7 | 12
SMILES | M1 antag | CHO-K1 Ca antag | CHO-K1 Ca ag | CHRM1 agonist | CHO-K1 Ca PAM | M1 PAM
CCOC(=O)N1CCN(S(=O)(=O)c2ccc(Cl)cc2)CC1 | -14 | -4 | 1 | 1 | 7 | 11
O=C(CCc1nc(-c2ccccc2)no1)Nc1cccnc1 | -3 | -5 | 16* | -4 | 10 | 5
Cc1cc2nc(-c3cccc(Br)c3)c(CC3CCCCC3)n2c(C)c1Br | . | -27 | 0 | . | 6 | .
O=C(COc1ncnc2ccccc12)Nc1cc([N+](=O)[O-])ccc1F | -5 | 3 | 17* | -1 | 6 | 4
CCCOc1ccc(F)cc1-c1cc(C(=O)Nc2ccc(OC)cc2C)[nH]n1 | 1 | -4 | 0 | -5 | 18 | -8
C[C@H](NC(=O)c1ccc(C(C)(C)C)cc1)C(=O)N1CCN(C/C=C/c2ccccc2)CC1 | 46* | -22 | 5 | 38* | 16 | -16
Cc1cc(N2CCCC2=O)cc(C)c1S(=O)(=O)NCCOc1ccc(C(C)(C)C)cc1 | 39* | 27* | 14 | 6 | 5 | -17
COc1cc(OC)cc(C2=Cc3ccccc3C(CC(=O)c3ccco3)N2c2ccc(-c3cncnc3)cc2)c1 (stereo unspecified) | . | -16 | 1 | . | 7 | .
OC[C@@H]1CN(Cc2ccc3c(c2)OCO3)C[C@H](n2cnc3c(N4CCN(c5ccccc5)CC4)ncnc32)O1 | 0 | 7 | 7 | 3 | -5 | -6
O=C(Nc1ccc(N2CCOCC2)c(Cl)c1)c1ccc(Br)o1 | 41* | 12 | 4 | 3 | -4 | -15
CN(C)CCOc1ccccc1-c1ccccc1 | 45* | 2 | 0 | -6 | 4 | -21
O=C(Nc1ccccc1SC(=O)c1ccccc1)c1ccccc1 | -3 | 11 | 3 | 0 | 6 | 8
COc1cccc(CNc2nc(NCC3CC3)nc3ccsc23)c1OC | 35 | 5 | 4 | -4 | -13 | -27
Cn1c(=O)c2cc(NC(=O)CCc3ccc4c(c3)OCO4)ccc2n1Cc1ccc(F)cc1 | -5 | -7 | 8 | 1 | 7 | -5
COc1ccc(C(CNC(=O)c2oc3ccc(OC)cc3c2C)N2CCCC2)cc1 (stereo unspecified) | 14 | 30* | 0 | -6 | -30 | -11

Compound activity from PubChem.
